This is an account of results in PubChem BioAssay AID493012 (Sanford-Burnham Center for Chemical Genomics, 2011).

Each structure is given as a SMILES string. The whole screen tested about 330,000 compounds, of which about 930 (0.28%) were called active. Shown is part of a subset that was picked to be rich in actives. A number with no mark means an inactive call.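 Rule for the calls: active = inhibition of at least 40% at 20 µM, with no more than 30% in the related APOBEC3A deaminase screen; inactive = the rest.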

As a reminder, the inhibition is the relative decrease from the control value, in per cent.

DNA dC->dU-editing enzyme APOBEC-3G (Homo sapiens), sequence (Q9HC16 whole entry, looked up): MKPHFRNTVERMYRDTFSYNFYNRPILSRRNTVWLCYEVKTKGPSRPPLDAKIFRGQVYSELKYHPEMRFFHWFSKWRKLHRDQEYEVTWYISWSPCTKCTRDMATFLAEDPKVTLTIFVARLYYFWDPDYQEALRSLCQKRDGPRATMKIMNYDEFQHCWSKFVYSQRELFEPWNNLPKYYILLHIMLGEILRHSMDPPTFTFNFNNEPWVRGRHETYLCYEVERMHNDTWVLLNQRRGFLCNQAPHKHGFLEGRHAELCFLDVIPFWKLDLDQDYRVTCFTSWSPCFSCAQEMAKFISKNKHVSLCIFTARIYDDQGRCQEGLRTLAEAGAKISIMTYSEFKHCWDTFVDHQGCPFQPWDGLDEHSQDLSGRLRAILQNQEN

The test has as its target DNA dC->dU-editing enzyme APOBEC-3G (Homo sapiens) (UniProt Q9HC16). The experiment in a line: inhibition of human A3G ssDNA deamination – biochemical, fluorescence, single-stranded DNA substrate, uHTS, primary screen (AID 493012).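 Note: plate controls were DMSO wells with A3G for no effect and wells lacking A3G enzyme for full effect.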 The following applies: recombinant A3G, ssDNA deamination FAM/TAMRA fluorescence; at 20 µM; active compounds read high.
Regarding `Cc1cc(-c2n[nH]c(=S)n2/N=C/c2ccco2)n[nH]1`, the inhibition was 44.7% (active).
As for `CCc1nnc(NC(=O)C2CCN(C(=O)c3ccccc3C)CC2)s1`, the inhibition was -4.15%.
`Nc1c(NCCc2ccccc2)c2ccccc2oc1=O`: the inhibition is -2.86%.
The result for `CCC1Sc2ccc(S(=O)(=O)CCC(=O)NCc3cccs3)cc2NC1=O` (stereo unspecified) reads -2.6%.
With `CCn1c(CNS(=O)(=O)c2ccc(Cl)cc2)n[nH]c1=S`, the inhibition is 30.3%.
`NC(=O)Cn1nc([N+](=O)[O-])nc1Oc1ccc(Br)cc1`: the inhibition is -11.7%.
As for `CCC(CC)c1nnc(NC(=O)C2CCN(C(=O)c3ccco3)CC2)s1`, the inhibition was 43.5% (active).
In the case of `Cc1ccc(OCc2n[nH]c(=S)n2-c2ccccc2)cc1`, the inhibition is 9.43%.
Consider `CCOc1ccc(NC(=O)Nc2cc(C)on2)cc1`, for which the inhibition was 65.3% (active).
As for `Cc1ccc([N+](=O)[O-])c(OCCCNCC(C)O)c1` (stereo unspecified), the figure is -8.53%; as for `CCOC(=O)C1=C(N)N2C(=O)C(C)SC2=C(C(=O)OCC)C1c1cc(OC)c(OC)c(OC)c1` (stereo unspecified), -2.88%; as for `CCC(=O)Nc1ccc(C(=O)Nc2cc(C)on2)cc1`, 2.01%.
The result for `S=c1[nH]nc(-c2cccs2)n1/N=C/c1cccs1` reads 27.3%.
With `COc1ccc2c(c1)C(=O)Nc1cc(Cl)ccc1N2`, the inhibition is -7.65%.
As for `Cc1cc(C)c2c(-c3ccc(F)cc3)c(C#N)c(=O)n(C)c2n1`, the figure is 53.9% (active).
Consider `Cc1ccc(NCc2n[nH]c(=S)n2-c2ccccc2)cc1Cl`, for which the inhibition was 10.6%.
As for `CCC(=O)N(C)C(c1ccccc1Cl)c1nnnn1-c1c(C)cccc1C` (stereo unspecified), the figure is -7.17%.
Turning to `CC1(C)CC(=O)C2=C(C1)N=C1SCCC(=O)N1C2c1ccc(C(F)(F)F)cc1` (stereo unspecified), the inhibition is -0.591%.
The result for `COc1cc(OC)c(NC(=O)C2CCCN2C(=O)OCc2ccccc2)cc1Cl` (stereo unspecified) reads -7.18%; that for `O=C(Cc1ccsc1)N1CCN(S(=O)(=O)c2cc(C(F)(F)F)cc(C(F)(F)F)c2)CC1`, -3.29%.
As for `COc1cccc(CN2CCN(Cc3ccc4cccc(F)c4n3)CC2CCO)c1` (stereo unspecified), the figure is -9.71%; as for `COc1ccccc1OCC(=O)Nc1c2c(nn1-c1ccc(F)cc1)CS(=O)(=O)C2`, -3.56%; as for `COc1ccc(C)cc1NC(=O)CCS(=O)(=O)c1cccc2nonc12`, -1.32%.
With `FC(F)(F)C1CCCN(c2nsc3ccccc23)C1` (stereo unspecified), the inhibition is 72.5% (active).
For the compound `CCOc1ccc(CN2CCN(Cc3ccc4cc(F)ccc4n3)CC2CCO)cc1` (stereo unspecified), the inhibition was -8.75%.
The result for `Cc1sc(NC(=O)c2ccc3ncsc3c2)c(C(N)=O)c1C` reads -14.1%.
